Laboratory results published in PubChem BioAssay AID2685 (National Center for Advancing Translational Sciences (NCATS), 2010).
About 2,100 (0.66%) of roughly 320,000 compounds were called active. Inconclusive results (about 53%) are left out. Calls follow the shape of the dose curve; as a rule, active = well fitted inhibition curve with a large enough effect in the signal ratio, with a control signal flat (not every such curve was filed as active); inconclusive = small, poorly fitted or top-dose-only effect, or effect the other way, or a change in a side signal; inactive = flat fitted curve, though single readings scatter; the % refers to the signal ratio. Shown is part of a subset that was picked to be rich in actives.

Experiment: qHTS Assay for Lipid Storage Modulators in Drosophila S3 Cells;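 as to cell number change: cells counted by Cell Tracker Red CMTPX staining in the red channel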; as to lipid storage change, negative = inhibition: % is scaled to controls: 0 for no effect and ±100 for the full control effect
Conditions: BODIPY lipid droplet fluorescence, 18-24 h, cells fed with added oleic acid; cell number change: measured here: cell count max response; series mostly up to 46.1 µM; lipid storage change, negative = inhibition: at the top concentration
Method in brief: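 Drosophila S3 cells loaded with oleic acid (400 uM, as added) and compounds at several concentrations; lipid droplets imaged by 488-nm laser-scanning cytometry, 500–530 nm intensity and object ratio to cell channel. Percent activity normalized to 20 uM Triacsin C.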
Potency is read from the fitted curve at half-maximal effect.

SMILES	lipid storage change, negative = inhibition	cell number change [%]	outcome	Potency
CC(=O)c1ccc(N2CCN(C(=O)C(=O)c3cn(CC(=O)N4CCCCCC4)c4ccccc34)CC2)cc1	–	-13.1	–	16.4 µM (active)
Cn1cc(Cl)c(C(=O)Nc2nc3ccc([N+](=O)[O-])cc3s2)n1	16.6% (inactive)	-2.18	–	–
CCCN(c1ccccc1F)S(=O)(=O)c1cc(-c2cc(C)no2)ccc1OC	–	-29.5	–	4.61 µM (active)
COc1ccc(Cl)cc1NC(=O)CCNC(=O)OCc1ccccc1	–	-13.6	–	7.31 µM (active)
CN1CCN(CC(=O)c2cc(C(C)(C)C)c(O)c(C(C)(C)C)c2)CC1	–	15.8	inactive	–
CCOC(=O)C(=NCCCN(C)C)NNc1ccc(Br)cc1	10.6% (inactive)	23.2	–	–
COC(=O)CNC(=O)C1CCC(CNS(=O)(=O)c2cccc3nsnc23)CC1 (stereo unspecified)	–	-18.8	inactive	–
COc1ccc(CNC(=O)C2CCCN(c3ncnc4c3nc3n4CCCCC3)C2)cc1 (stereo unspecified)	2.83% (inactive)	3.46	–	–
O=C(NCc1nnc(SCC(=O)N2CCc3ccccc32)o1)c1cccs1	2.4% (inactive)	-1.06	–	–
CCOc1ccc(/C=N/NC2=NCCCCC2)cc1	3.04% (inactive)	8.72	–	–
O=C(Nc1cccc(S(=O)(=O)N2CCCC2)c1)c1cccc(S(=O)(=O)N2CCOCC2)c1	–	-9.73	–	1.84 µM (active)
COC(=O)C1=C(C)N(C)C(=O)NC1c1ccc(C)cc1 (stereo unspecified)	3.69% (inactive)	-10.6	–	–
CCOc1ncccc1C(=O)OCC(=O)Nc1cc(S(=O)(=O)N(CC)CC)ccc1C	-12% (inactive)	-5.2	–	–
COc1ccc(C2=NC(c3ccccc3)CO2)cc1 (stereo unspecified)	-12.2% (inactive)	-8.42	–	–
COc1ccc(C(C)=O)cc1COC(=O)c1cccnc1Cl	-19.8% (inactive)	20.9	–	–
CCOC(=O)c1c(S(=O)(=O)NCC(=O)Nc2ccc(OC)cc2)c(C)n(C)c1C	23.4% (inactive)	–	–	–
CCOc1cc(/C=C/c2cccc[n+]2C)ccc1OCC(=O)Nc1ccc(C)cc1	–	2.56	inactive	–
O=[N+]([O-])c1cc(S(=O)(=O)N2CCCCCC2)ccc1Cl	-17.4% (inactive)	-8.42	–	–
CCC(C(=O)OCC(=O)N1C(C)CCCC1C)c1ccccc1 (stereo unspecified)	-24.9% (inactive)	-35.7	–	–

SMILES	lipid storage change, negative = inhibition	cell number change [%]	outcome	Potency
Cc1cc(OCC(=O)NCCCn2ccnc2)c2c(C)c(C)c(=O)oc2c1	–	–	–	13 µM (active)
Cc1ccc(-c2nnc(SCC(=O)Nc3nccs3)n2N)cc1	–	-14.7	inactive	–
CN1CCN(S(=O)(=O)c2csc(C(N)=O)c2)CC1	–	–	inactive	–
CCN1C(=O)N(c2ccc(C(C)=O)cc2)S(=O)(=O)c2ccccc21	20.2% (inactive)	7.75	–	–
CCOc1ccc(NC(=O)C2C(c3ccccc3)C2(Cl)Cl)cc1 (stereo unspecified)	–	-15.7	–	16.4 µM (active)
OCc1nc2ccccc2n1CC(O)Cn1ccc2ccccc21 (stereo unspecified)	–	–	inactive	–
CC1Oc2ccccc2C=C1/C=N/NC(=O)[C@@H](C)NC(=O)OC(C)(C)C (stereo partly specified)	5.39% (inactive)	8.38	–	–
CC(NC(=O)NCCCC(=O)O)(C(F)(F)F)C(F)(F)F	–	-5.28	–	29.1 µM (active)
O=C(CCC1COc2ccccc2O1)NCC1COc2ccccc2O1 (stereo unspecified)	10.9% (inactive)	8.2	–	–
COc1ccc(Cl)cc1NC(=O)CN1CCN(Cc2ccccc2)CC1	-7.01% (inactive)	1.46	–	–
COCC(=O)NCCSc1c(C)[nH]c2ccccc12	–	–	inactive	–
CCCNC(=O)C1CCN(S(=O)(=O)c2ccc3nc4c(c(C(=O)O)c3c2)CCCCC4)CC1	18.1% (inactive)	4.41	–	–
CC(C)C(NC(=O)OCc1ccccc1)C(=O)NCc1ccc(C(=O)O)cc1 (stereo unspecified)	19.3% (inactive)	18	–	–
Cn1c(CNC(=O)OC(C)(C)C)nnc1SCc1c(Cl)cccc1Cl	–	-2.58	inactive	–
COCCCn1c(SCC(=O)Nc2ccc(C)cc2)nc2ccccc2c1=O	-20% (inactive)	-12.3	–	–
O=c1c(Cc2c(F)cccc2Cl)c(O)ccn1Cc1ccc(F)cc1	–	–	inactive	–
CCOc1cccc(OCCCCN2CCCCC2)c1	10.3% (inactive)	-2.06	–	–
COC(=O)CCCC1=CC2=CC(=O)C(C)(OC(=O)c3cccs3)C(=O)C2=CN1c1ccc(OC)cc1 (stereo unspecified)	–	–	inactive	–
CC1=NN(C(C#N)c2ccc(F)cc2)C(c2ccccc2)C1 (stereo unspecified)	–	-11.4	inactive	–

SMILES	lipid storage change, negative = inhibition	cell number change [%]	outcome	Potency
CC(C)(C)OC(=O)Cn1c(=O)cnc2ccccc21	-0.847% (inactive)	6.02	–	–
Cc1ccc(-c2cc(-c3ccccc3)c(C#N)c(Br)n2)cc1	–	-11.3	inactive	–
CN(C)c1ccc(NC(=O)C[n+]2ccccc2)cc1	–	22.5	inactive	–
CC(C(=O)N1CCc2ccccc21)N1CCN(c2ccccn2)CC1 (stereo unspecified)	–	18	–	23.1 µM (active)
O=C(Nc1ccccc1N1CCN(C(=O)c2ccccc2)CC1)c1cccc(Cl)c1	0.483% (inactive)	-6.81	–	–
Cc1ccc(Cn2c(=N)c(C(=O)NCCN3CCOCC3)cc3c(=O)n4ccccc4nc32)cc1	-18.6% (inactive)	21.5	–	–
O=C(COc1ccccc1)N1CCNC1=O	–	-10.9	–	11.6 µM (active)
O=C(NC1CCCCC1)C(c1ccncc1)N(C(=O)Cc1cccs1)c1ccccc1 (stereo unspecified)	12.7% (inactive)	12.4	–	–
CCN(CC)c1ccc(/C=N/NC(=S)NC)c(O)c1	-4.58% (inactive)	2.22	–	–
O=C(Nc1cccc(NC(=O)c2ccccc2Cl)c1)c1ccc([N+](=O)[O-])o1	-9.13% (inactive)	–	–	–
Cc1cc(Nc2ccc(Br)cc2)nc(-c2ccccc2O)n1	–	5.51	–	1.16 µM (active)
Cc1cc(C(F)(F)F)c2c(N)c(C(=O)NC3CC3)sc2n1	–	-6.29	–	17.8 µM (active)
O=C(c1ccncc1)N1CCN(C2CCCCC2)CC1	-5.89% (inactive)	9.31	–	–
CCC(=O)N1CCN(c2ccccc2NC(=O)c2ccc([N+](=O)[O-])o2)CC1	–	-1.26	–	10.3 µM (active)
C/C(=C\C(=S)Nc1ccccc1)Nc1ccccc1	0.0435% (inactive)	-10.3	–	–
CS(=O)(=O)N(CC(=O)N1CCCCC1)c1ccc(Cl)c(C(F)(F)F)c1	3.58% (inactive)	0.64	–	–
CCCc1ccc(S(=O)(=O)N(C)S(=O)(=O)c2ccc(F)cc2)cc1	–	17.6	–	0.82 µM (active)
CN(Cc1c(F)cccc1Cl)S(=O)(=O)c1cccs1	–	-15.8	–	5.8 µM (active)
CC12CCC(c3c(C(=O)N4CCOCC4)nn(-c4ccccc4)c31)C2(C)C (stereo unspecified)	10.8% (inactive)	15.9	–	–
